Screens deposited in PubChem BioAssay by National Center for Advancing Translational Sciences (NCATS).
In the library only some 19% were active in any assay of this set; here they are far more common.
HT1080-NT tox: kills 2HG-producing HT-1080-NT fibrosarcoma cells; actives 1.6% (n = 360,000); HT-1080-NT fibrosarcoma viability, CellTiter-Glo ATP luminescence, 48 h; AID 686970; Potency, µM (series often up to 46.1 µM), inactives show at the highest dose activity, negative = less viability, most hits filed as cytotoxic;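 also: NT is the 2HG producing partner of a matched IDH1 knockdown line; potency is read from the fitted curve at half-maximal effect; 0% = DMSO-treated cells and -100% = media-only wells without cells; nearly all actives have a fitted effect of over 55% in size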
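Fibrosarcoma NT cells, 750 per well in 5% FBS RPMI, were exposed to compound for 48 hours. Viability: CellTiter-Glo luminescence.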
TDP1 cell CPT: DT40-hTDP1 cell growth loss with CPT; chicken DT40 Tdp1-/-;hTDP1 cells + 20 nM CPT, ATP luminescence, 48 h; Potency, µM (series often up to 46.2 µM), without a hit: at the highest dose activity change, negative = growth inhibition, actives largely listed as inhibitors; actives 12% (n = 420,000); AID 686979; also: potency is read from the fitted curve at half-maximal effect; nearly all actives have a fitted effect of over 55% in size
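Cell growth measured by CellTiter-Glo luminescence after a minimum 48 h, 37 C compound exposure with 20 nM CPT in Tdp1-knockout DT40 cells stably expressing hTDP1, seeded 400/well; qHTS titration format.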
TDP1 cell noCPT: qHTS for Inhibitors of human tyrosyl-DNA phosphodiesterase 1 (TDP1): qHTS in cells in absence of CPT; DT40 Tdp1-/- hTDP1 cells, no CPT, ATP luminescence, 48 h; Potency, µM (titrated, usually from 46.2 µM), without a hit: at the highest dose activity change, negative = growth inhibition, usual class: inhibitors; actives 15% (n = 420,000); also: potency is read from the fitted curve at half-maximal effect; nearly all actives have a fitted effect of over 55% in size
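Stably hTDP1-transfected Tdp1-null chicken DT40 cells were treated with library compounds minus camptothecin and grown for at least 48 hr at 37 °C, after which cellular ATP was quantified by luminescence.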
HT1080 IDH1KD tx: HT-1080 IDH1 knockdown cell toxicity (counter line); Potency, µM (top dose mostly 46.1 µM), inactives show at the highest dose activity, negative = toxicity, most hits filed as cytotoxic; AID 686971; HT-1080 IDH1 knockdown viability, ATP luminescence, 48 h; actives 2% (n = 360,000);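 also: potency is read from the fitted curve at half-maximal effect; 0% = DMSO wells and -100% = cell-free medium wells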
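% activity derives from luminescence (CellTiter-Glo), normalised to DMSO and no-cell wells. HT-1080-IDH1KD cells, 750/well, had 48 h compound exposure at 37 °C.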
IL1B secr inh: inhibitors of inflammasome signaling (IL-1 beta secretion) | THP-1 LPS/ATP IL-1B secretion, AlphaLISA, 16 h; hits give low values | activity change, % at 57.5 µM | actives 4.7% (n = 360,000); in the data active = activity change below about -50%; inconclusive = mostly about -30% to -49%
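THP-1 cells pretreated 1 hr with compounds (up to 57.5 uM final), then stimulated with LPS (250 ng/mL final) plus ATP (1.25 mM final); secreted IL-1B measured by AlphaLISA after 16 hr, decreased signal indicating inhibition.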
* marks the source's active call; other numbers are inactive results; ? = inconclusive; . = not tested or not shown; [ ] = remark or other dose. Unless noted, calls follow the shape of the dose curve; as a rule, active = well fitted curve in the direction sought with a large enough effect; inconclusive = small, poorly fitted or top-dose-only effect, or another doubt; inactive = no such curve, though single readings can be large; an effect the other way counts as inactive or inconclusive. Unless noted, % is scaled to controls: 0 for no effect and ±100 for the full control effect.

SMILES | HT1080-NT tox | TDP1 cell CPT | TDP1 cell noCPT | HT1080 IDH1KD tx | IL1B secr inh
O=C(CCC(=O)OCC(F)(F)C(F)F)Nc1ccccc1F | 19% | 8% | -12% | 18% | 0
O=C(Nc1ccc(N2CCOCC2)cc1)c1cc(-c2ccncc2)nc2ccccc12 | -7% | 21µM* | ? | -6% | -2
CCOc1ccccc1C(=O)N(Cc1ccc(N(C)C)cc1)Cc1ccco1 | . | ? | 16µM* | . | .
C=CC[C@H](c1ccc(F)cc1)N(CC(C)C)S(=O)(=O)C=C | . | ? | 11µM* | . | .
O=C1c2cccc3c(N4CCOCC4)c([N+](=O)[O-])cc(c23)C(=O)N1c1cccc2ccccc12 | -15% | 12µM* | 18µM* | 0% | -6
CCC(=O)Nc1nc2ccc3sc(C)nc3c2s1 | -22% | 18µM* | 23µM* | ? | -5
CC(C)(C)NS(=O)(=O)c1ccc2nc(NC(=O)Cc3cccs3)sc2c1 | ? | ? | 15µM* | ? | -29
NC(=O)c1ccc(-n2nnnc2SCC(=O)Nc2ccccc2-c2ccccc2)cc1 | -7% | ? | 16µM* | -1% | -1
CC(=O)N1CCCC1c1nc2ccccc2n1Cc1cccc(C)c1 (stereo unspecified) | . | -7% | ? | . | .
CC(C)Oc1cccc(C(=O)NC(=S)Nc2cccc(C(F)(F)F)c2)c1 | ? | ? | ? | -9% | -9
CC(C)CC1C(=O)N(Cc2cn(CCC3OCCCO3)nn2)CCS(=O)(=O)N1Cc1ccc(-c2ccccc2)cc1 (stereo unspecified) | 1% | ? | ? | -1% | 17
CCOC(=O)c1sc(=NC(=O)c2ccc(C)cc2)n(C)c1C | -12% | 2% | ? | -9% | 75
O=C(COC(=O)COc1ccc(Br)cc1)NC1CCCC1 | 13% | -2% | 14% | 13% | 10
COc1ccc(N2CCN(C(C)C(=O)Nc3nnc(C)s3)CC2)cc1 (stereo unspecified) | 3% | -2% | 14% | 2% | 23
CC(C)(C)OC(=O)NCCc1nnc(SCC(=O)c2ccc(Cl)cc2)o1 | 8% | 23µM* | ? | 0% | -17
CCOC(=O)c1c(C)[nH]c(C(=O)OCCOc2ccccc2C)c1C | 14% | -21% | -19% | 5% | -20
CCOC(=O)C1(Cc2cccc(F)c2)CCN(C(=O)COC)CC1 | 0% | -21% | -9% | 0% | -3
C=CCC[C@H](Cc1ccc(F)cc1)C(=O)OC[C@H](Cc1c[nH]c2ccccc12)NC(=O)[C@@H](CC=C)CC(=O)N[C@H](CO)Cc1ccccc1 | 21µM* | ? | -81% | 18µM* | ?
COC(=O)c1ccc(-c2nc(CN3CCN(C(=O)c4ccco4)CC3)c(C)o2)cc1 | -7% | -9% | 2% | 2% | 43
CCc1nnc(SCC(=O)Nc2ccc(N3CCN(S(C)(=O)=O)CC3)cc2)o1 | 6% | ? | -26% | 0% | -12
Cc1ccc(NC(=O)c2c(C(F)(F)F)nn(C)c2SCc2cccc(C(F)(F)F)c2)cc1C | -14% | 7.3µM* | 4.1µM* | -20% | -21
Cc1c(Cl)cccc1NC(=O)CSc1nc(=O)[nH]c2c1CCCC2 | . | 21µM* | 21µM* | . | .
Cc1cccc(NS(=O)(=O)c2csc(C(N)=O)c2)c1C | 11% | -19% | 3% | 2% | 0
Cc1ccc(-c2cc(C(=O)OCC(=O)Nc3ncc(C(F)(F)F)cc3Cl)c3ccccc3n2)cc1 | 7% | 15µM* | ? | 1% | 28
Cc1cccc(-c2nc(S(=O)(=O)c3ccccc3)c(N3CCN(c4ccccc4)CC3)o2)c1 | . | 18µM* | 7.3µM* | . | .
SMILES | HT1080-NT tox | TDP1 cell CPT | TDP1 cell noCPT | HT1080 IDH1KD tx | IL1B secr inh
CC(C)(C)NC(=O)C(c1ccncc1)n1c(=O)c(-c2cc3ccccc3[nH]2)nc2ccccc21 (stereo unspecified) | ? | 23µM* | 16µM* | ? | -123*
COc1ccc(NC(=O)C2CCN(S(=O)(=O)c3cccc4nonc34)CC2)c(OC)c1 | 2% | 2% | -25% | 3% | -12
CCC1CCCCN1S(=O)(=O)c1ccccc1 (stereo unspecified) | -1% | ? | ? | -1% | 17
Cc1nc(C(=O)Nc2ccccc2)sc1C1(C)CC(c2cccc([N+](=O)[O-])c2)=NO1 (stereo unspecified) | 7% | -28% | -25% | 0% | 4
CCN1CCN(C(c2cccnc2)c2c(NC(=O)c3ccco3)sc(C)c2C)CC1 (stereo unspecified) | -1% | 16µM* | 23µM* | 0% | ?
O=C(O)CCCNC(=O)c1cccc(C(=O)NCCCC(=O)O)n1 | -6% | 6% | 11% | -4% | 5
Cc1cccc(C)c1Nc1c(-c2ccsc2)nc2ncccn12 | -13% | 15µM* | ? | ? | 4
COc1cccc(NC(=O)N(Cc2ccco2)C(C)c2cccs2)c1 (stereo unspecified) | -3% | -17% | -28% | 18% | -8
OC(c1ccc2c(c1)OCO2)c1ncc(-c2cccc(C(F)(F)F)c2)[nH]1 (stereo unspecified) | -23% | -35% | 8.2µM* | -15% | ?
CSc1nn(Cc2ccc(F)cc2)c(N(C(C)=O)C(C)=O)c1S(=O)(=O)c1ccccc1 | . | -29% | ? | . | .
O=S(=O)(c1ccccc1)c1nc(-c2ccc(F)cc2)oc1NCc1ccccc1 | . | -19% | ? | . | .
CCC1(CC)NC(=O)N(CC(=O)N2N=C(c3ccc(Cl)cc3)CC2c2ccco2)C1=O (stereo unspecified) | -4% | ? | ? | -15% | 0
O=C1NN(c2ccccc2)C(=O)/C1=C\c1coc2ccc(O)cc2c1=O | -13% | 16µM* | 21µM* | ? | -25
CCCNC(=O)C1(C)CCN(C(=O)c2ccc(OC)cc2OC)C1 (stereo unspecified) | 17% | -10% | 1% | 0% | 0
COc1cc2nc(SCC(=O)Nc3ccc(F)cc3)n3nc(CCn4c(C)nc5ccccc54)nc3c2cc1OC | . | 2.1µM* | 5.2µM* | . | .
